Assay [1] can be described thus: Caspase-3/7 induction in CHO-K1 cells by small molecules, qHTS assay (AID 1346980). Also: nearly all actives have a fitted effect of over 15% in size. The method in brief:
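Wild-type cells were seeded at 1,500 per well and settled 5 hr at 37 C, 5% CO2, then exposed to DMSO-dissolved compounds for 17 hr. Caspase-Glo 3/7 reagent was added, and luminescence was read after 30min at room temperature.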

Assay [2] deals with Nuclear receptor subfamily 1 group I member 2 (Homo sapiens) (UniProt O75469). The assay can be described thus: Human pregnane X receptor (PXR) small molecule agonists, qHTS assay (AID 1346982). Also: nearly all actives have a fitted effect of over 35% in size. Also: potency is read from the fitted curve at half-maximal effect. The method in brief: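 Luminescence (ONE-Glo, 30 min RT) after 24 hr compound exposure of PXR-Luc HepG2 cells; cells rested 5 hr post-plating in 5% charcoal-stripped FBS medium.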
Chain of Nuclear receptor subfamily 1 group I member 2 (Homo sapiens) (O75469 whole entry, looked up): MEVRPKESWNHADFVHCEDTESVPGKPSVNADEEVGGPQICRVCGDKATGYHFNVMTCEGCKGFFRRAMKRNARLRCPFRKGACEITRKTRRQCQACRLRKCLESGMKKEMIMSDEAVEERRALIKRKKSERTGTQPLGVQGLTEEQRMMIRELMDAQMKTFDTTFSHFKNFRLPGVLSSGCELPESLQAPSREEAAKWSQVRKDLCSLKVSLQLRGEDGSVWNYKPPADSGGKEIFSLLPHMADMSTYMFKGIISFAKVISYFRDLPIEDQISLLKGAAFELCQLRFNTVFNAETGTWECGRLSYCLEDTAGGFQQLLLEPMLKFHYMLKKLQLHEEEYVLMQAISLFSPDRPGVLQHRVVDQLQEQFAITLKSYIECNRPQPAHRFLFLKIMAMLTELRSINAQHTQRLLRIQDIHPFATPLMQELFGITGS
(In general: qHTS replaces the single test concentration by a dilution series.)

Assay [3] addresses Nuclear receptor subfamily 1 group I member 2 (Rattus norvegicus) (UniProt Q9R1A7). In words: Rat pregnane X receptor (rPXR) activation by small molecules, qHTS assay (AID 1346983). Also: nearly all actives have a fitted effect of over 20% in size. To be noted: rPXR luciferase reporter cells, One-Glo luminescence, 24 h; stronger effect = higher value. The procedure, abridged: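 Cell-based rPXR luciferase reporter assay, 2,000 cells per well, rested 5hr at 37 C before compound addition in DMSO, then 24 hr at 37 C. One-Glo reagent was added and luminescence read after 30 min at room temperature.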

In assay [4] the target is Nuclear receptor subfamily 1 group I member 2 (Homo sapiens) (UniProt O75469). The assay can be described thus: CYP3A4 induction through human pregnane X receptor (PXR) by small molecules, qHTS assay (AID 1346984). Also: nearly all actives have a fitted effect of over 40% in size. The method in brief: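 DPX-2 reporter cells; 24h cpd, 37C; Luciferin-IPA 3uM final x3h; One-Glo 30 min RT; lumi read.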
Assay [5] has the same target. The assay can be described thus: Human pregnane X receptor (PXR) activation by small molecules, qHTS assay (AID 1346985). Also: nearly all actives have a fitted effect of over 40% in size. The method in brief: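 DPX-2 cells (HepG2 co-transfected with a PXR response element and a CYP3A4-promoter luciferase construct) were seeded at 2,000 per well, rested 5 hr at 37C, then exposed to DMSO-dissolved compounds for 24 hr. Activation was read as luciferase luminescence.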

Assay [6] addresses Cytochrome P450 2D6 (Homo sapiens) (UniProt P10635). In words: Cytochrome P450 Family 2 Subfamily D Member 6 (CYP2D6) small molecule antagonists: luciferase reporter qHTS assay (AID 1671196). Also: nearly all actives have a fitted effect of over 50% in size. Also: potency is read from the fitted curve at half-maximal effect. The method in brief:
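Inhibition of CYP2D6 was gauged by loss of luminescence, since light produced tracks the luciferin generated from a proluciferin substrate. A 10 min room-temperature preincubation preceded 1 h NADPH-supported turnover.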
For orientation: In a reporter assay the amount or activity of a reporter protein is the signal.

Assay [7] addresses Cytochrome P450 2C19 (Homo sapiens) (UniProt P33261). The assay can be described thus: Cytochrome P450 Family 2 Subfamily C Member 19 (CYP2C19) small molecule antagonists: luciferase reporter qHTS assay (AID 1671197). Also: nearly all actives have a fitted effect of over 65% in size. Also: potency is read from the fitted curve at half-maximal effect. The procedure, abridged:
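P450-Glo CYP2C19 screening system; proluciferin substrate; DMSO compound stocks; 10 min RT preincubation; NADPH regeneration, 1 h at 37C; luciferin detection reagent, 20 min RT; luminescence as RLU.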

Assay [8] concerns the target Cytochrome P450 2C9 (Homo sapiens) (UniProt P11712). The assay can be described thus: Cytochrome P450 Family 2 Subfamily C Member 9 (CYP2C9) small molecule antagonists: luciferase reporter qHTS assay (AID 1671198). Also: nearly all actives have a fitted effect of over 50% in size. Also: potency is read from the fitted curve at half-maximal effect. The procedure, abridged: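 CYP2C9 activity was measured with a P450-Glo proluciferin substrate. Enzyme–substrate mix was held with compound for 10 min at room temperature, then NADPH regeneration solution was added for 1 h at 37C. Luciferin product was read as luminescence.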

Assay [9] concerns the target Cytochrome P450 1A2 (Homo sapiens) (UniProt P05177). In words: Cytochrome P450 Family 1 Subfamily A Member 2 (CYP1A2) small molecule antagonists: luciferase reporter qHTS assay (AID 1671199). Also: nearly all actives have a fitted effect of over 50% in size. Also: potency is read from the fitted curve at half-maximal effect. The procedure, abridged:
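Signal from luciferin formed by CYP1A2 from a proluciferin substrate is read as luminescence, expressed in relative luminescence units. Compounds sit with enzyme 10 min, NADPH-driven reaction runs 1 h, all at room temperature.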

Assay [10] has as its target Voltage-gated inwardly rectifying potassium channel KCNH2 (Homo sapiens) (UniProt Q12809). In words: Human Ether-a-go-go-Related Gene (hERG) channel small molecule antagonists: fluorescence cell-based qHTS assay (AID 1671200).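 Also: hERG-expressing U2OS cells given a thallium stimulus after FluxOR II dye loading; series mostly up to about 77 µM; nearly all actives have a fitted effect of over 50% in size.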 The procedure, abridged: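 U2OS cells expressing the channel were plated at 1000 cells/well, incubated overnight at 37 C, then loaded with FluxOR II thallium-sensitive dye for 1 h at room temperature in the dark, with a further 10 min at room temperature before stimulation.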

The target of assay [11] is Cytochrome P450 3A4 (Homo sapiens) (UniProt P08684). In words: Cytochrome P450 Family 3 Subfamily A Member 4 (CYP3A4) small molecule antagonists: luciferase reporter qHTS assay (AID 1671201). Also: nearly all actives have a fitted effect of over 50% in size. Also: potency is read from the fitted curve at half-maximal effect. The procedure, abridged: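 P450-Glo CYP3A4 system with proluciferin substrate; compounds preincubated 10 min RT with enzyme-substrate mix, then NADPH regeneration added for 1 h RT. Detection reagent 20 min, luminescence read as relative luminescence units.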
Chain of Cytochrome P450 3A4 (Homo sapiens) (P08684 whole entry, looked up): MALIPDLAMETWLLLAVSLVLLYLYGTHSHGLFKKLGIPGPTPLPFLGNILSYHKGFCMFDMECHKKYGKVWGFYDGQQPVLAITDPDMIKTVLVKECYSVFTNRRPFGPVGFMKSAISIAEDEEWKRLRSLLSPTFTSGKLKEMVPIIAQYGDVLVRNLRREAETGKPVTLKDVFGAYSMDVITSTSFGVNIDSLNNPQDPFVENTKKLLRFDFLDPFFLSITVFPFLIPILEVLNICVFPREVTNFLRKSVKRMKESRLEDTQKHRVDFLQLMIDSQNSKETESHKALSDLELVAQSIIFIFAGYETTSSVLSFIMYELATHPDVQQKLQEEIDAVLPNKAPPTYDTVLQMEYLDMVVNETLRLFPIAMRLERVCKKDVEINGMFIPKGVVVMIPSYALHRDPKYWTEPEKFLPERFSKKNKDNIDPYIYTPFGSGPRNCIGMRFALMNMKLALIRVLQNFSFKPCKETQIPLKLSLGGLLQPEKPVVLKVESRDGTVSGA

Assay [12] is described as follows: Caspase-3/7 induction in HepG2 cells by small molecules, qHTS cell viability counter screen (AID 1346981). Also: series mostly up to about 92 µM; nearly all actives have a fitted effect of over 30% in size. The method in brief:
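Counter screen for cytotoxicity: HepG2 exposed 16 hr to compounds, then CellTiter-Fluor viability signal (fluorescence, 1 hr reagent incubation).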

The target of assay [13] is Acetylcholinesterase (Homo sapiens) (UniProt P22303). The assay can be described thus: Acetylcholinesterase (AChE) small molecule antagonists: enzyme-based qHTS assay (AID 1347397; calls by dose curve; also: nearly all actives have a fitted effect of over 55% in size). To be noted: Potency: AChE enzyme activity inhibition. The procedure, abridged:
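Recombinant human AChE, dispensed at 50 mU/mL, was preincubated with Tox21 10K compounds or DMSO vehicle for 30 min at room temperature. DTNB plus acetylthiocholine was then added, and thiocholine was measured colorimetrically after a further 10 min.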

Assay [14] shares this target. The assay can be described thus: Acetylcholinesterase (AChE) small molecule antagonists: fluorescence cell-based qHTS assay (AID 1347398; calls by dose curve; also: nearly all actives have a fitted effect of over 50% in size). The conditions noted are these: Potency: AChE activity. The procedure, abridged: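 Human SH-SY5Y cells were plated overnight at 37 C, exposed to compound for 30 min at 37 C, 5% CO2, then given acetylthiocholine plus Thiolite Green for 40 min at room temperature; thiocholine fluorescence (Ex/Em 490/520 nm) reports endogenous AChE activity.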

The target is the same in assay [15]. The assay can be described thus: Acetylcholinesterase (AChE) small molecule antagonists: enzyme-based qHTS assay with human liver microsomes (AID 1347399; calls by dose curve; also: nearly all actives have a fitted effect of over 60% in size). To be noted: Potency: qHTS inhibition. The method in brief:
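Recombinant human AChE (50 mU/mL in the enzyme mix) and human liver microsomes (0.25 mg/mL final) were preincubated with compound and NADPH (0.25 mg/mL final) for 30 min at 37 C. Acetylthiocholine/DTNB was then added; thiocholine was read colorimetrically after 10 min at room temperature.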

Where “and” joins values, the source holds several entries; their conditions need not be identical. Equal entries are not always repeated. Records with an inconclusive call do not appear. The source holds several records for some structures; these can differ, active in one and inactive in another. Calls of active or inactive are those of the source. Unless noted, calls follow the shape of the dose curve; as a rule, active = well fitted curve in the direction sought with a large enough effect in the repeat runs; inconclusive = weak or mixed curves; inactive = no such curve, though single readings can be large; an effect the other way counts as inactive or inconclusive.
% is scaled to controls: 0 for no effect and ±100 for the full control effect.

Chain of Cytochrome P450 1A2 (Homo sapiens) (P05177 whole entry, looked up): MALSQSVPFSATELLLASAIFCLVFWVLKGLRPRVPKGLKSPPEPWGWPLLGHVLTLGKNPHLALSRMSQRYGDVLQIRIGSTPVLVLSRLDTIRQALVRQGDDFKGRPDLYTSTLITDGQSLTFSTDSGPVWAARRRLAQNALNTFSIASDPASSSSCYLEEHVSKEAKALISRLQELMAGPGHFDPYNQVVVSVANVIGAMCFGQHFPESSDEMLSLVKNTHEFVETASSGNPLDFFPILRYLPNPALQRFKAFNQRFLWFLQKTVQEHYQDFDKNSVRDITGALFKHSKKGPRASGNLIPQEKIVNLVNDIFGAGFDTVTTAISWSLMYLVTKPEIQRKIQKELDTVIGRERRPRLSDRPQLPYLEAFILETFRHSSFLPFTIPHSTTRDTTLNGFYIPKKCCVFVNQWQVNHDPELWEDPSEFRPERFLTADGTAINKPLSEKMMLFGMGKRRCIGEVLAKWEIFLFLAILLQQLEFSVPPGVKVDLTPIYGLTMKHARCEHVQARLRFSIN
Chain of Cytochrome P450 2C19 (Homo sapiens) (P33261 whole entry, looked up): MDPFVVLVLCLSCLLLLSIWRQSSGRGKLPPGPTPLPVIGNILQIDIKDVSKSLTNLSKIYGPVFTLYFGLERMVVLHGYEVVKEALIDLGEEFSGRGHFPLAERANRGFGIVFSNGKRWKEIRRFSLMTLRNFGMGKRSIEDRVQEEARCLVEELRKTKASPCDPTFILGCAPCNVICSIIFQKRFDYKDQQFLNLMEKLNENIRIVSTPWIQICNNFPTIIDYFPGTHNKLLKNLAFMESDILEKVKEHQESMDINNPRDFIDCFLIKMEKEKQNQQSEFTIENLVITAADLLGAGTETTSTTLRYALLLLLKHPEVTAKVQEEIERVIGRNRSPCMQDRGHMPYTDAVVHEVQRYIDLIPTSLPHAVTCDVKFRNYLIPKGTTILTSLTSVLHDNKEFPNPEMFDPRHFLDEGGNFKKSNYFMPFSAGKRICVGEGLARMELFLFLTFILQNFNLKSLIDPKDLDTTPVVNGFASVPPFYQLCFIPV
Chain of Cytochrome P450 2D6 (Homo sapiens) (P10635 whole entry, looked up): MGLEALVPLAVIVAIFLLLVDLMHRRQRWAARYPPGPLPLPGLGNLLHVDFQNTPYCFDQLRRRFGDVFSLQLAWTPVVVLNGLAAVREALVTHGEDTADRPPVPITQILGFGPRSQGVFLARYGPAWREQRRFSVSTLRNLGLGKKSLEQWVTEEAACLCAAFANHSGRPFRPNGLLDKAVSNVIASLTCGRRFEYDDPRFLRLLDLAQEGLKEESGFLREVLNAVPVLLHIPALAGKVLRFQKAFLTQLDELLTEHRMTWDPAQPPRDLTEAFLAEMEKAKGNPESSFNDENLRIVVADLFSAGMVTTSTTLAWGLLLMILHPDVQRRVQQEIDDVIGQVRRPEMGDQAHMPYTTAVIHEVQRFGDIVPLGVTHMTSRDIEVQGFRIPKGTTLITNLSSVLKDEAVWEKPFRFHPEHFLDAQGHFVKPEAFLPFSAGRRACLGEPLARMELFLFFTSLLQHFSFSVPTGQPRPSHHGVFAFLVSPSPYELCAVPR
Chain of Cytochrome P450 2C9 (Homo sapiens) (P11712 whole entry, looked up): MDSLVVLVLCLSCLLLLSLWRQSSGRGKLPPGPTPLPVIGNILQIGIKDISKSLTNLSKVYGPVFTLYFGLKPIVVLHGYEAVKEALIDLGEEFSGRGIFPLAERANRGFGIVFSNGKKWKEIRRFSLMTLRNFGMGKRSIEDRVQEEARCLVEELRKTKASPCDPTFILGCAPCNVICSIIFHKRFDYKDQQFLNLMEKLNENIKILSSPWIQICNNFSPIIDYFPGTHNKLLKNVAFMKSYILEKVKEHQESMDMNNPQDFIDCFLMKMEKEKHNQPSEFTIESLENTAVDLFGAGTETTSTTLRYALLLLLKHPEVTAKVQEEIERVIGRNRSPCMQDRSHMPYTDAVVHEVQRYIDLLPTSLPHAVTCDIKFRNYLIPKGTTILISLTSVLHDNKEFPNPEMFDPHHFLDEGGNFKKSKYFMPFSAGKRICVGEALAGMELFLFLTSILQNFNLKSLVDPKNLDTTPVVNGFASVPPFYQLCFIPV
Chain of Nuclear receptor subfamily 1 group I member 2 (Rattus norvegicus) (Q9R1A7 whole entry, looked up): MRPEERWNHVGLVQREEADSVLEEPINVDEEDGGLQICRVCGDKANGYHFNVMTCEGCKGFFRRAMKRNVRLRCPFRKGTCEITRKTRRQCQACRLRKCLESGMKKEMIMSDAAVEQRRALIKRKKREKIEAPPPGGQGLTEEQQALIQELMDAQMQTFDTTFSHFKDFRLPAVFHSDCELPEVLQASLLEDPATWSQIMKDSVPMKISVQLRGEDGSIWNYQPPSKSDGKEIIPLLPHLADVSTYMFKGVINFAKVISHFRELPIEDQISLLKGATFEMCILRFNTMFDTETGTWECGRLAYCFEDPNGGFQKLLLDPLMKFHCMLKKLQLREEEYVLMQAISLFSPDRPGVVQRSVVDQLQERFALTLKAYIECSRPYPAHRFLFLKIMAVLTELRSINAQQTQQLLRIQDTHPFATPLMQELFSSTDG
Chain of Acetylcholinesterase (Homo sapiens) (P22303 whole entry, looked up): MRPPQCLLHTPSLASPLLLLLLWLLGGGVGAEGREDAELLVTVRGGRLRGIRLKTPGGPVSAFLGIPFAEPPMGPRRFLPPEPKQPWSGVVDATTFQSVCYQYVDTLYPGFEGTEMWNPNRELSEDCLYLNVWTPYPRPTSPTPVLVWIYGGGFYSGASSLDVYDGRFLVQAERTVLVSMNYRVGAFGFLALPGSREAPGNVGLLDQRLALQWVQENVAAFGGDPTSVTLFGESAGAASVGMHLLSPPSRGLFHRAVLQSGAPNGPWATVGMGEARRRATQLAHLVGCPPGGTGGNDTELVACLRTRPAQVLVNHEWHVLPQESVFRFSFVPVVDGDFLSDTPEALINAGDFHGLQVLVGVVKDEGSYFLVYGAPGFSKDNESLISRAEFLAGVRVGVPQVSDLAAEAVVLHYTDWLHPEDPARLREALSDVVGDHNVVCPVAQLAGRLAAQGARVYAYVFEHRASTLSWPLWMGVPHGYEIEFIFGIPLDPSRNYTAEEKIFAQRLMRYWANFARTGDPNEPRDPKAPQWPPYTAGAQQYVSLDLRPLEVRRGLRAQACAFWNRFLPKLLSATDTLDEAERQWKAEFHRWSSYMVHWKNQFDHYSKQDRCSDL

As to `CN(C)[C@@H]1C(=O)C(C(N)=O)=C(O)[C@@]2(O)C(=O)C3=C(O)c4c(O)cccc4[C@@](C)(O)[C@H]3[C@H](O)[C@@H]12`, the Potency result in [1], in [2], in assay [5], in assay [6], in assay [7] and in [9] was “inactive” in each case. Besides, the Potency entry in assay [10] and in assay [11] was “inactive” in each case. In addition, the max activation in assay [3] is -4.55% (inactive) and -1.55% (inactive). Besides, in assay [4], the outcome was inactive. The Potency in [8] was 61.8 µM (active) and 39.6 µM (active).

As to `Nc1ccc(-c2ccc(N)cc2)cc1`, the Potency result in [1], in [12], in assay [13], in assay [14], in assay [15] and in assay [6] was “inactive” in each case. Also, the Potency result in [10] was “inactive”. Also, the Potency in assay [2] is 30.3 µM (active) and 1.08 µM (active) and 34.4 µM (active); in assay [7], 8.83 µM (active) and 39.6 µM (active) and 35.6 µM (active); in assay [8], 35.2 µM (active) and 11.2 µM (active) and 25.2 µM (active); in [9], 19.8 µM (active) and 14.1 µM (active) and 25.2 µM (active); in assay [11], 7.87 µM (active) and 7.91 µM (active) and 17.8 µM (active).

For `Nc1ccccc1`, the Potency entry in [1], in assay [12], in assay [2], in assay [10] and in assay [11] was “inactive” throughout. For the same compound, the Potency result is “inactive and 64.5 µM (active)” in assay [6]; 30.9 µM (active) and 36.3 µM (active) and inactive in [7]; “inactive and 40.7 µM (active)” in [8]; 36.3 µM (active) and inactive and 27.5 µM (active) in assay [9].

Turning to `CCCC[n+]1ccccc1`, the Potency entry in assay [1], in [12], in assay [2], in assay [6], in [7] and in assay [8] was “inactive” each time. Also, the Potency result in [9], in [10] and in [11] was “inactive” in each case.

Regarding `Oc1ccccc1-c1ccccc1`, the Potency entry in assay [1], in assay [5], in [13], in assay [14], in assay [15] and in assay [10] was “inactive” each time. In assay [11], the Potency entry is “inactive”. The Potency result in assay [2] was “inactive and 31.4 µM (active)”; in [6], 39.9 µM (active); in assay [7], 39.9 µM (active) and 31.7 µM (active) and 23 µM (active); in [8], 71 µM (active) and 35.6 µM (active) and 25.8 µM (active); in assay [9], 23 µM (active) [middle of 4 runs]. Moreover, the max activation in assay [3] was -1.27% (inactive). In addition, in assay [4], the compound was classed as inactive.

As for `CCC[N+]1(C)CCCC1`, the Potency entry in assay [1], in [12], in [2], in [6], in assay [7] and in [8] was “inactive” throughout. The Potency result in assay [9], in assay [10] and in [11] was “inactive” throughout.

Regarding `O=[N+]([O-])O`, the Potency result in [1], in [12] and in assay [10] was “inactive” in each case.

`COP(=O)(OC)OC=C(Cl)Cl`: the Potency result in assay [1], in [12], in [2], in assay [5], in assay [13] and in assay [14] was “inactive” throughout. Besides, the Potency entry in assay [15], in assay [6], in [7], in assay [8], in assay [10] and in assay [11] was “inactive” each time. In addition, the max activation in assay [3] is 0.647% (inactive). Moreover, in assay [4], the result was inactive. For the same compound, the Potency entry in [9] is “inactive and 15.4 µM (active)”.
